MLLE-PAM2 inh – blocks PAM2 peptide binding to the PABP1 MLLE domain; P11940; GST-MLLE / FITC-PAM2 fluorescence polarization; inhibition, % at 20 µM; hit rate 0.36% among 360,000; in the data active = inhibition above about 35%, passing the limit was not always enough
eIF4H inh – inhibitors of RNA binding by human eIF4H; Q15056; eIF4H fluorescence polarization binding assay; inhibition, % at 35 µM; hit rate 0.94% among 290,000; AID 2012;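 note: calls also rest on retests at 20 µM and on dose response follow-up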
CendR NRP1 mod – NRP-1/CendR interaction modulation; O14786; FAM-RPARPAR peptide binding to NRP-1, fluorescence polarization; inhibition, % at 25 µM; hit rate 0.85% among 360,000;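 active = inhibition or corrected inhibition above about 18%, plus a signal ratio from 0.5 to 1.5, limit read from the data, passing the limit was not always enough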
PABP FP inh – PABP-poly(A) binding inhibition | P11940 | PABP-poly(A) RNA binding, fluorescence polarization | inhibition, % at 35 µM | hit rate 1% among 290,000;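 note: calls also rest on retests at 20 µM and on dose response follow-up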
Of the large screens only hits and unclear results are named; the others gave an inactive call. Most compounds without a hit are left out; they make up all but 2.1% or so of the library. Unless noted, the rule behind the calls is not given here.

CCc1cc2c(=O)nc3n(c2s1)Cc1ccccc1/C3=C(/O)c1cccc([N+](=O)[O-])c1	eIF4H inh 52, PABP FP inh 69
Cc1ccc[n+](-c2[nH]c(=O)sc2/C=N/NC(=O)c2ccccc2[O-])c1	MLLE-PAM2 inh 47.5
CSCCNC(=O)C1(C)CCN1C(=O)C/C=C/c1ccccc1 (stereo not drawn)	none (no result: eIF4H inh, PABP FP inh)
CCC(=O)OC1(C)C(=O)C2=COC(c3ccc(OC)cc3)=CC2=C(Br)C1=O (stereo not drawn)	eIF4H inh inconclusive, PABP FP inh inconclusive
Cn1c(=NC(=O)COc2ccccc2)sc2ccccc21	CendR NRP1 mod 25.5
O=C(O)CN1C(=O)/C(=C\c2cc(Br)ccc2OCc2ccc(Cl)cc2Cl)SC1=S	eIF4H inh 88, PABP FP inh 63
NC(Cc1ccc(C(F)(F)F)cc1)c1csc(Nc2cc(NCc3ccco3)ncn2)n1 (stereo not drawn)	none (no result: eIF4H inh, PABP FP inh)
COc1ccc(-c2cc(=O)c3cc(O)ccc3o2)cc1	none
CCOC(=O)CCC(NC(=O)CCCC(=O)NC(CCC(=O)OCC)C(=O)OCC)C(=O)OCC (stereo not drawn)	CendR NRP1 mod 22
N#Cc1ccc(NC(=O)COc2ccc(-n3cnnn3)cc2)cc1	none (no result: eIF4H inh, PABP FP inh)
CN(C)Cc1cc(C(F)(F)F)ccc1C(O)(c1ccccc1)c1ccccc1	CendR NRP1 mod 21 (no result: eIF4H inh, PABP FP inh)
Cn1cc(S(=O)(=O)N2CCOCC2)cc1C(=O)O	CendR NRP1 mod 31.0 (no result: eIF4H inh, PABP FP inh)
O=C(O)CCC(=O)Nc1cccc(C(=O)c2ccccc2)c1	none
Cc1cccc(S(=O)(=O)NC(=O)C2(C)CCN2C(=O)Cc2ccccc2)c1 (stereo not drawn)	none (no result: eIF4H inh, PABP FP inh)
COc1ccccc1N(C(=O)c1ccco1)C(C(=O)NC1CCCCC1)c1cc(OC)c(OC)c(OC)c1 (stereo not drawn)	CendR NRP1 mod 26
Nc1ncnc2c1C(c1ccccc1)c1c(ccc3ccccc13)O2 (stereo not drawn)	none (no result: eIF4H inh, PABP FP inh)
COC(=O)c1cc(S(=O)(=O)NC2CCCCC2)cn1C	none (no result: eIF4H inh, PABP FP inh)
Fc1ccc(NC(=S)N2CCCC(c3ccccc3)=N2)cc1	eIF4H inh 54, PABP FP inh active
O=C(c1ccsc1)N1CCCC(Nc2cccc(F)c2)C1 (stereo not drawn)	none
COC(=O)c1c(NC(=O)C2C3CCC(C3)C2C(=O)O)sc2c1CCCCC2 (stereo not drawn)	MLLE-PAM2 inh 41.4
O=C(Nc1ccc(Cl)c(S(=O)(=O)N2CCOCC2)c1)C1=NN(c2ccccc2)C(=O)CC1	none (no result: eIF4H inh, PABP FP inh)
COc1cccc2sc3ccc(NCc4ccc5c(c4)OCO5)cc3c(=O)c12	eIF4H inh 52
CCCCn1c(SCC(=O)Nc2cc(C)on2)nnc1-c1cccnc1	CendR NRP1 mod 22
O=C(Nc1ccc(C(=O)N2CCCCC2)cc1)C1CC1	none (no result: eIF4H inh, PABP FP inh)
CC(=O)c1c(C)[nH]c(C(=O)COC(=O)c2cc(C)oc2C)c1C	none (no result: eIF4H inh, PABP FP inh)
COc1cc2c(c(OC)c1OC)-c1c(cc3c(c1OC)OCO3)C[C@H](C)[C@@](C)(O)C2	none
O=C(NCCc1ccccc1)c1n[nH]c2ccccc12	none
N#Cc1cc2c([nH]c1=S)CCCCCC2	MLLE-PAM2 inh 38
CC(=O)c1ccc(S(=O)(=O)N2Cc3ccccc3CC2C(=O)O)cc1 (stereo not drawn)	eIF4H inh 99, PABP FP inh 57
CC(OC(=O)CCN=C1NS(=O)(=O)c2ccccc21)C(=O)N(C)C1CCCCC1 (stereo not drawn)	none (no result: eIF4H inh, PABP FP inh)
Cc1c(C(=O)O)sc2nc(SCC(=O)Nc3ccc(S(=O)(=O)NCCCC(=O)O)cc3)[nH]c(=O)c12	eIF4H inh 1.1
N=c1sccn1CC(=O)NC(c1ccccc1)c1ccccc1	eIF4H inh 1.1
O=C(Nc1ccc(C(F)(F)F)cc1)c1cc(S(=O)(=O)NCC2COc3ccccc3O2)ccc1F (stereo not drawn)	CendR NRP1 mod 82
CCCNC(=O)NCCc1c(C)[nH]c2ccccc12	MLLE-PAM2 inh 53
CC(C)C[C@@H](C)C(=O)N(Cc1ccccc1)c1ccccc1	CendR NRP1 mod 32 (no result: eIF4H inh, PABP FP inh)
O=C(/C=C/Sc1ccc(C(F)(F)F)cn1)c1ccccc1	none
O=c1[nH]cnc2scc(-c3ccc(-c4ccccc4)cc3)c12	PABP FP inh 35
COC(=O)c1[nH]c2ccccc2c1NC(=O)/C=C/c1ccc2c(c1)OCO2	PABP FP inh 120.4
CC(C)(C)C(C(=O)NCc1ccccc1)N1CCN(CCN2CCOCC2)CC1 (stereo not drawn)	none (no result: MLLE-PAM2 inh, eIF4H inh, PABP FP inh)
O=C(Nc1ccc(F)cc1)c1csc(Cc2ccccc2)n1	eIF4H inh 5.5
C=CCn1c(=O)c(C#N)cc2c(=O)n3ccccc3nc21	none
CN(CC(=O)Nc1cccnc1)S(=O)(=O)c1cc(Cl)ccc1Cl	none
Cn1c(=O)oc2cc(S(=O)(=O)N3CCOCC3)ccc21	none
CCNC(=S)N=Nc1c(O)[nH]c2ccc([N+](=O)[O-])cc12	MLLE-PAM2 inh 45
CCOc1ccc(Cc2nnc(SCC(=O)Nc3ccc(OC)cc3)n(N)c2=O)cc1	none (no result: eIF4H inh, PABP FP inh)
Nc1cc2nsnc2cc1Br	CendR NRP1 mod 40
CCOC(=O)C1CCN(S(=O)(=O)c2ccc3c(c2)CCN3C(=O)C2CCC2)CC1	CendR NRP1 mod 22
COc1ccc(S(=O)(=O)N2CCCC(C(=O)N3CCOCC3)C2)cc1C (stereo not drawn)	CendR NRP1 mod 34
CCCCOc1ccc(C(=O)Nn2cnnc2)cc1	CendR NRP1 mod 24.9
COC(=O)c1c(NC(=O)C2C3CCC(O3)C2C(=O)O)sc2c1CCCCCC2 (stereo not drawn)	none
COc1ccc(-c2csc(C(NC(C)=O)c3cccc(F)c3)n2)cn1 (stereo not drawn)	CendR NRP1 mod 26.6 (no result: eIF4H inh, PABP FP inh)
CC(C)C(=O)N1CCC1(C)C(=O)Nc1ccc2cn[nH]c2c1 (stereo not drawn)	none (no result: eIF4H inh, PABP FP inh)
CC(=O)NNC(=O)CN1C(=O)/C(=C/c2ccccc2)SC1=S	MLLE-PAM2 inh 50
CCOC(=O)C1=C(C)N(C)C(=O)NC1c1cc2c(cc1Br)OCO2 (stereo not drawn)	CendR NRP1 mod 21
O=C(CN1C(=O)S/C(=C\c2ccccc2)C1=O)NCCCn1ccnc1	MLLE-PAM2 inh 43
CC1COc2c3ccccc3nn21 (stereo not drawn)	none (no result: MLLE-PAM2 inh, eIF4H inh, PABP FP inh)
Cc1c2n(c3ccccc13)CCN(C)C2	none (no result: eIF4H inh, PABP FP inh)
Cc1ccc(C2/C(=C(\O)c3ccc4c(c3)OCCO4)C(=O)C(=O)N2Cc2cccnc2)cc1 (stereo not drawn)	none
COC(=O)c1cc(S(=O)(=O)N2CCCCCC2)c[nH]1	none
CC1CCc2[nH]c3ccc(C(=O)O)cc3c2C1 (stereo not drawn)	none
CC[C@@H](CCC=C(C)C)C(=O)N(Cc1ccccc1)c1ccccc1	none (no result: eIF4H inh, PABP FP inh)
CC(C)C1OC2c3cccc4cccc(c34)C2N1c1ccccc1 (stereo not drawn)	MLLE-PAM2 inh 44
Cc1cn([C@H]2C[C@H](O)[C@@H](/C=C/C(=O)NCc3ccc(N(C)C)cc3)O2)c(=O)[nH]c1=O	none (no result: eIF4H inh, PABP FP inh)
COc1ccc(NS(=O)(=O)c2ccc3c(c2)[C@H]2C=CC[C@H]2[C@@H](c2ccc(C(=O)O)cc2)N3)cc1	eIF4H inh 97, PABP FP inh 82
COC(=O)c1c(NC(C)=O)sc2c1CCCC2	none
CCCCNC(=O)CSc1nc2ccc(C)cc2[nH]1	CendR NRP1 mod 34.7
Cc1ccc(S(=O)(=O)NCC(=O)N(CC(=O)NCC2CCCO2)Cc2ccc(Cl)cc2)cc1 (stereo not drawn)	none
Cc1ccc2cc(CN(CCN3CCOCC3)Cc3nnnn3Cc3ccco3)c(=O)[nH]c2c1C	eIF4H inh 86, PABP FP inh 72
CN(CC(=O)NNC(=O)c1cccnc1)S(=O)(=O)c1cc(Cl)ccc1Cl	CendR NRP1 mod 40

Bioassay records as filed in PubChem BioAssay.
